Values joined by “and” are separate entries in the source; they are usually repeats but may differ in a detail not shown here. Equal entries are not always repeated. Records with an inconclusive call do not appear. Some structures have more than one record in an assay (separate samples or runs), and their calls can disagree. Active and inactive are the calls of the source. Unless noted, calls follow the shape of the full dose curve.

A short description of assay [1]: Nuclear factor erythroid 2-related factor 2/antioxidant responsive element (Nrf2/ARE) small molecule agonists: luciferase reporter gene qHTS assay in human keratinocytes (AID 1919969). Also: nearly all actives have a fitted effect of over 35% in size. Also: potency is read from the fitted curve at half-maximal effect.
The target of assay [2] is Gonadotropin-releasing hormone receptor (Homo sapiens) (UniProt P30968). Kind of assay: Human gonadotropin-releasing hormone receptor (GnRHR) small molecule agonists, calcium flux assay in GnRHR-HEK293 cells (AID 1920063). Also: nearly all actives have a fitted effect of over 35% in size. The gist of the method: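 Agonist activity was measured as intracellular calcium flux in HEK293 cells engineered to stably express human GnRHR. After dye loading for 1 hour at 37 C, compounds in DMSO were added and fluorescence was followed for 3 minutes.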
Sequence of Gonadotropin-releasing hormone receptor (Homo sapiens) (P30968 whole entry, looked up): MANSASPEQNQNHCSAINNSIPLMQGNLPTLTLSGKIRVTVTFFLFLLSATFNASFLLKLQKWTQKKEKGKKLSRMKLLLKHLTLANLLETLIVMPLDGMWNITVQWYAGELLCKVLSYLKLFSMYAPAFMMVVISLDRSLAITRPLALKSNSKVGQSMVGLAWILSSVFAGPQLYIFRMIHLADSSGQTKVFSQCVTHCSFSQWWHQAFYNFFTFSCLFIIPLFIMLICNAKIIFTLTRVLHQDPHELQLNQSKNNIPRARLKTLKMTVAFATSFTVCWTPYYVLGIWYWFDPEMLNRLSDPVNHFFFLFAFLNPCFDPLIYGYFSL
For orientation: A change in cytosolic calcium serves as a functional read-out for many receptors and channels.

The target of assay [3] is KiSS-1 receptor (Homo sapiens) (UniProt Q969F8). Kind of assay: Human kisspeptin (KISS1R) small molecule agonists, calcium flux assay in KISS1R-HEK293 cells (AID 1920064; active = well fitted activation curve with a large enough effect in the repeat runs). The gist of the method:
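Agonist activity is monitored as intracellular calcium rise in engineered HEK293 cells carrying human KISS1R. Cells are dye-loaded for 1 h at 37 C before compound addition, and fluorescence is recorded for 3 min.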

Assay [4] is described as follows: G protein-coupled receptor (GPCR) small molecule agonists, calcium flux assay: HEK293 wild type cell line counter screen (AID 1920065). The gist of the method: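 Seed cells, incubate 18 h (37 C, 5% CO2); add calcium dye, 1 h at 37 C; pin-transfer compounds, ATP control or DMSO; read fluorescence 480/540 nm each second for 3 min.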
Assay [5] in a line: p53 small molecule agonists, cell-based qHTS assay with human liver microsomes (AID 1963577).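 Also: p53 response element beta-lactamase reporter cells with liver microsomes plus NADPH.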 The gist of the method:
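Metabolically competent format: test substances, human liver microsomes and NADPH (both 0.5 mg/mL final) incubated with p53RE-bla cells 16 h at 37 C. Beta-lactamase reporter signal then quantified by fluorescence.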
(In general: In qHTS, concentration-response curves come from the screen itself.)

Assay [6] can be described thus: p53 small molecule agonists, cell-based qHTS assay with rat liver microsomes (AID 1963578). The gist of the method: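 Each plate received p53RE-bla cells, then compound, then rat liver microsomes and NADPH (both 0.5 mg/mL final). Plates were held 16 h at 37 C, and beta-lactamase activity was detected with LiveBLAzer over 2 h.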
Assay [7] is described as follows: p53 small molecule agonists, cell-based qHTS assay with human liver microsomes: qHTS cell viability counter screen (AID 1963579). Also: nearly all actives have a fitted effect of over 45% in size. The gist of the method:
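Tox21 library compounds, delivered from DMSO stocks, were tested on p53RE-bla cells together with 0.5 mg/mL human liver microsomes and 0.5 mg/mL NADPH (final) over 16 h at 37 C; CellTiter-Glo luminescence served as the cytotoxicity measure.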

Assay [8] is described as follows: p53 small molecule agonists, cell-based qHTS assay with rat liver microsomes: qHTS cell viability counter screen (AID 1963580). Also: nearly all actives have a fitted effect of over 45% in size. The gist of the method: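 Counter screen for cytotoxicity under metabolic activation: rat liver microsomes and NADPH, 0.5 mg/mL final each, added with compounds to p53RE-bla HCT-116 cells; 16 h at 37 C, then ATP luminescence read.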
A short description of assay [9]: p53 small molecule agonists, cell-based qHTS assay: qHTS cell viability counter screen (AID 1963581). Also: nearly all actives have a fitted effect of over 45% in size. The gist of the method:
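Viability was counter-screened in parallel with the p53 agonist reporter by measuring intracellular ATP luminescence in the same HCT-116 p53RE-bla wells after 16 h compound treatment at 37 C.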

Assay [10] can be described thus: p53 small molecule agonists, cell-based qHTS assay (AID 1963582; active = well fitted activation curve with a large enough effect in the signal ratio in the repeat runs, not every such curve was filed as active; the % refers to the signal ratio). The gist of the method:
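Cells carrying a p53-responsive bla reporter are treated with test compounds for 16 h at 37 C; beta-lactamase activity is then detected with LiveBLAzer B/G FRET substrate after 2 h at room temperature.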

The target in assay [11] is 5-hydroxytryptamine receptor 2A (Homo sapiens) (UniProt P28223). The experiment in a line: 5-hydroxytryptamine receptor 2A (HTR2A) small molecule antagonists, cell-based qHTS assay (AID 1963586). Also: nearly all actives have a fitted effect of over 45% in size. The gist of the method: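 CHO cells stably expressing human HTR2A were plated for 18 h at 37 C, then loaded with calcium dye for 1 h. Compounds were preincubated 5 min at room temperature before DOI (4 nM solution) was added. Kinetic fluorescence was read for 3 min.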
Sequence of 5-hydroxytryptamine receptor 2A (Homo sapiens) (P28223 whole entry, looked up): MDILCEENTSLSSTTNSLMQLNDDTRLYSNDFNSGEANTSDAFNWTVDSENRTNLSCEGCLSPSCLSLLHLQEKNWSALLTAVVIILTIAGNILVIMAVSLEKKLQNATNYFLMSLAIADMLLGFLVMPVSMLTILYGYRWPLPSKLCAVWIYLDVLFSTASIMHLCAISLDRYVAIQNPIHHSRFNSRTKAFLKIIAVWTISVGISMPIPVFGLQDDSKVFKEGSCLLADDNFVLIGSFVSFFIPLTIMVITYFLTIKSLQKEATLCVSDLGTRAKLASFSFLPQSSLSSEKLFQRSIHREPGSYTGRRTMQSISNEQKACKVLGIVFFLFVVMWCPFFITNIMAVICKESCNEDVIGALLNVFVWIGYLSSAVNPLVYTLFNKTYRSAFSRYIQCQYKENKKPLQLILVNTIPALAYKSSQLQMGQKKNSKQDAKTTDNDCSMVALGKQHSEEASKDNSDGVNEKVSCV

The target is the same in assay [12]. Kind of assay: 5-hydroxytryptamine receptor 2A (HTR2A) small molecule agonists, cell-based qHTS assay (AID 1963587). Also: nearly all actives have a fitted effect of over 30% in size. The gist of the method: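 HTR2A-CHO cells, plated 18 h at 37 C/5% CO2, dye-loaded 1 h at 37 C; compounds in DMSO added by pin tool (agonist mode). Intracellular calcium flux read as kinetic fluorescence on FDSS over 2 min at 1 s intervals.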
The target of assay [13] is Muscarinic acetylcholine receptor M1 (Homo sapiens) (UniProt P11229). The experiment in a line: Cholinergic receptor muscarinic 1 (CHRM1) small molecule antagonists, cell-based qHTS assay (AID 1963588). Also: nearly all actives have a fitted effect of over 40% in size. The gist of the method: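 Compounds were tested at 15 concentrations in three independent runs. Dye-loaded CHRM1-CHO cells were exposed 5 min at room temperature before stimulation by acetylcholine added at 50nM. Intracellular calcium was read kinetically on FDSS for 3 min.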
Sequence of Muscarinic acetylcholine receptor M1 (Homo sapiens) (P11229 whole entry, looked up): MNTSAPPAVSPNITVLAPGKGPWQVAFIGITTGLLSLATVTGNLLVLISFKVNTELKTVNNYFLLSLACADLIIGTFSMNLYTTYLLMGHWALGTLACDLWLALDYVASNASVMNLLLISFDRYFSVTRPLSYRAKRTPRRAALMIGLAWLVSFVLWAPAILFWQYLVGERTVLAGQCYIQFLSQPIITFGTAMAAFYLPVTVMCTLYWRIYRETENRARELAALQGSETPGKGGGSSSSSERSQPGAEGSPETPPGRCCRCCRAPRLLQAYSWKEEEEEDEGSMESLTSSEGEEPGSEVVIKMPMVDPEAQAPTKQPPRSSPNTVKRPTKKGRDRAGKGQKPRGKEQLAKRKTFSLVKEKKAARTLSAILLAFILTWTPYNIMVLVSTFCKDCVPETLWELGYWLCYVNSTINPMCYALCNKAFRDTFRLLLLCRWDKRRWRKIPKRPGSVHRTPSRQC

Assay [14] shares this target. Kind of assay: Cholinergic receptor muscarinic 1 (CHRM1) small molecule agonists, cell-based qHTS assay (AID 1963589). Also: nearly all actives have a fitted effect of over 35% in size. The gist of the method: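 Cells were plated and incubated 18 h at 37 C/5% CO2, loaded with calcium dye for 1 h at 37 C, then treated with compounds in DMSO. Fluorescence was recorded kinetically at 1 sec intervals.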
A short description of assay [15]: cAMP Responsive Elements (CRE) small molecule antagonists, cell-based qHTS assay (AID 1963591; active = well fitted inhibition curve with a large enough effect in the signal ratio in the repeat runs, not every such curve was filed as active; the % refers to the signal ratio). The gist of the method: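 Cells (CRE-bla HEK 293T, DMEM with 10% dialyzed FBS and 25 mM HEPES) are seeded and incubated 18 h. Compounds are added with NKH477 agonist at 0.25 uM final for 3 h, then FRET substrate for 2 h.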
Assay [16] deals with Beta-2 adrenergic receptor (Homo sapiens) (UniProt P07550). Kind of assay: Adrenergic beta2 receptor (ADRB2) small molecule antagonists, cell-based qHTS assay (AID 1963592). Also: series mostly up to about 92 µM; nearly all actives have a fitted effect of over 50% in size. The gist of the method:
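Assay format: CHO-ADRB2 cells, 18-20hr seeding at 37C/5% CO2, then compound plus 1nM isoproterenol agonist mix for 0.5hr RT. Homogeneous time-resolved fluorescence cAMP detection after 1hr, expressed as 665/615 nm ratio.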

Assay [17] concerns the target D(2) dopamine receptor (Homo sapiens) (UniProt P14416). The experiment in a line: Dopamine D2 receptor (DRD2) small molecule agonists, cell-based qHTS assay (AID 1963594). Also: nearly all actives have a fitted effect of over 35% in size. The gist of the method: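 HEK293 cells stably expressing DRD2 were cultured 24 h at 37 C, then given Ro20-1724 (0.1 mM final) and compounds for 10 min at room temperature. NKH477 (200nM) was then added for 30 min. cAMP was read by HTRF.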

Assay [18] shares this target. Kind of assay: Dopamine D2 receptor (DRD2) small molecule antagonists, cell-based qHTS assay (AID 1963595; active = well fitted inhibition curve with a large enough effect in the signal ratio in the repeat runs, with a control signal flat; the % refers to the signal ratio). The gist of the method: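 HTRF cAMP read-out at 665 and 620 nm emission (340 nm excitation). Antagonist mode: compounds were tested against 12 nM quinpirole in DRD2-HEK293 cells, with 200 nM NKH477 raising cAMP and 0.1 mM Ro20-1724 blocking its breakdown.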
Assay [19] in a line: cAMP Responsive Elements (CRE) small molecule agonists, cell-based qHTS assay (AID 1963590). The gist of the method: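 Cells carrying a CRE-driven beta-lactamase reporter (HEK 293T) are seeded, incubated overnight (18 h), and treated with test compounds for 3 h at 37 C; reporter activity is then detected with a FRET substrate after 2 h at room temperature.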

Sequence of KiSS-1 receptor (Homo sapiens) (Q969F8 whole entry, looked up): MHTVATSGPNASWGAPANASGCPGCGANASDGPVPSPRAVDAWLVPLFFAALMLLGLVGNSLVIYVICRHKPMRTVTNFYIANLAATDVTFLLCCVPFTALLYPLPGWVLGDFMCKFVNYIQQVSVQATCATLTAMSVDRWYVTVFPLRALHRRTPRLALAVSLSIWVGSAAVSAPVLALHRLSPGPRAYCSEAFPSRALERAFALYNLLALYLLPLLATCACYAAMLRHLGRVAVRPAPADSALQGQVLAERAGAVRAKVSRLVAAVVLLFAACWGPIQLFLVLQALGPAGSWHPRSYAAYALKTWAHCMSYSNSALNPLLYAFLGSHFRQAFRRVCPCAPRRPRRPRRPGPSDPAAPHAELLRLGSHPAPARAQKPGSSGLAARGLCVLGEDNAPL
Sequence of D(2) dopamine receptor (Homo sapiens) (P14416 whole entry, looked up): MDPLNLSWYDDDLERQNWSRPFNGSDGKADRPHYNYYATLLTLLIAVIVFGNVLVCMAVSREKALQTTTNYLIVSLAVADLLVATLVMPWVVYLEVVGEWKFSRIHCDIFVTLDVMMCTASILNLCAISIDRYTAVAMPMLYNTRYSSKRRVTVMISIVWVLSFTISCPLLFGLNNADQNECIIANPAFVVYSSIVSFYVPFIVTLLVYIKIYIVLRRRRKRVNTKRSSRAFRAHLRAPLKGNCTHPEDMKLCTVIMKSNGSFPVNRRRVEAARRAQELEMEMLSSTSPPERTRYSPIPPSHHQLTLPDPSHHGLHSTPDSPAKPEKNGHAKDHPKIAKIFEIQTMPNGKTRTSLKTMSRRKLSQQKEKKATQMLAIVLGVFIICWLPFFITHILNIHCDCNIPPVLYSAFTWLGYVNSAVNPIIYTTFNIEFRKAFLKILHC
Sequence of Beta-2 adrenergic receptor (Homo sapiens) (P07550 whole entry, looked up): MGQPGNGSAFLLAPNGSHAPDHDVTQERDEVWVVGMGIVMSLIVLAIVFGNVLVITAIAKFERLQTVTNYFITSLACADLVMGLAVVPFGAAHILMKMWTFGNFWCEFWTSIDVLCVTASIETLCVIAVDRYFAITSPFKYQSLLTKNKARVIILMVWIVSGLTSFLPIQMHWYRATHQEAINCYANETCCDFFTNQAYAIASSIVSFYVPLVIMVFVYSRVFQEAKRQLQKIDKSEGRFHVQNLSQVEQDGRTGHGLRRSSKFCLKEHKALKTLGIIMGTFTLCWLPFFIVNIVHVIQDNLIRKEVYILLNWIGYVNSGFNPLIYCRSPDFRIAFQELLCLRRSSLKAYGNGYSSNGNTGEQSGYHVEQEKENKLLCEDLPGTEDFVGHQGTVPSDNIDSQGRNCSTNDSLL

As to `O=C(NCc1ncc(C(F)(F)F)cc1Cl)c1c(Cl)cccc1Cl`, the Potency entry in assay [1], in [2], in assay [3], in [4], in [5] and in assay [6] was “inactive” each time. The Potency result in [7], in assay [8], in assay [9], in assay [10], in assay [11] and in [12] was “inactive” each time. Further, the Potency result in assay [13], in assay [14], in assay [15], in assay [16], in assay [17] and in assay [18] was “inactive” in each case.

As to `C1CN(SSN2CCOCC2)CCO1`, the Potency in assay [1] was 13.5 µM (active) and 68.6 µM (active). For the same compound, the Potency result in [2], in [3], in assay [4], in assay [5], in assay [6] and in [7] was “inactive” each time. Further, the Potency entry in assay [8], in assay [9], in [10], in assay [11], in [13] and in assay [16] was “inactive” throughout. For the same compound, the Potency entry in assay [17] and in [18] was “inactive” each time.

On to `Nc1ccc(O)c(N)c1`, for which the Potency entry in assay [1], in [2], in [3], in [4], in assay [5] and in assay [6] was “inactive” in each case. Besides, the Potency result in [7], in assay [8], in assay [9], in assay [10], in assay [11] and in assay [12] was “inactive” each time. The Potency entry in assay [13], in assay [14], in assay [19], in assay [15] and in [17] was “inactive” in each case.

Take `Cc1ccc(O)c(N)c1`: the Potency in [1] is 24.4 µM (active). The Potency result in [2], in [3], in assay [4], in [5], in assay [6] and in assay [7] was “inactive” in each case. The Potency result in assay [8], in assay [9], in assay [10], in assay [11], in assay [12] and in assay [13] was “inactive” each time. Further, the Potency entry in assay [14], in assay [19], in [15], in [16], in assay [17] and in assay [18] was “inactive” throughout.

With `CCc1ccc(C(c2ccc(CC)cc2)C(Cl)Cl)cc1`, in [1], the Potency result was “inactive and 27.3 µM (active)”. The Potency result in assay [2], in assay [3], in assay [4], in assay [5], in assay [6] and in assay [7] was “inactive” throughout. In addition, the Potency entry in [8], in [9], in assay [10], in [11], in assay [12] and in assay [13] was “inactive” in each case. Besides, the Potency result in assay [19], in assay [15], in assay [16] and in assay [17] was “inactive” each time.

Turning to `Cc1cc([N+](=O)[O-])ccc1N`, the Potency entry in assay [1], in [2], in assay [3], in assay [4], in assay [5] and in assay [6] was “inactive” in each case. In addition, the Potency entry in [7], in assay [8], in [9], in assay [10], in assay [11] and in assay [12] was “inactive” in each case. Besides, the Potency entry in [19], in assay [15], in [16], in assay [17] and in [18] was “inactive” throughout.

Turning to `CCc1cc(C(C)(C)C)c(O)c(C(C)(C)C)c1`, the Potency in assay [1] was 34.7 µM (active). For the same compound, the Potency entry in [2], in assay [3], in assay [4], in [5], in [6] and in assay [7] was “inactive” in each case. Also, the Potency result in assay [8], in assay [9], in [10], in assay [11], in [12] and in assay [13] was “inactive” in each case. Also, the Potency entry in assay [14], in assay [19], in assay [15], in assay [16], in assay [17] and in [18] was “inactive” throughout.

Values taken from PubChem BioAssay (Tox21).
